Experimental data published in PubChem BioAssay (NCI).
About 83,000 compounds went through this panel and 20% of them were active in at least one assay; those are over-represented in the sample as a whole.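 Results are percent growth after 48 hours of single-concentration exposure. 100 means growth as in untreated cells, lower positive values show inhibition; negative values down to -100 show cell death.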 Calls of active or inactive are those of the source. Rule for the calls: active = growth percent below 10; inactive = the rest.

Experiments:
Test in all cases: NCI-60 one-dose screen, 48 h (100 = growth as untreated, 0 = no growth, -100 = all killed)
HCT-15 colon = conditions: 10 µM unless noted
HT29 colon = conditions: 10 µM unless noted
SNB-75 CNS = conditions: 10 µM unless noted
SNB-19 CNS = conditions: 10 µM unless noted
PC-3 prostate = conditions: 10 µM unless noted
SK-MEL-5 melanoma = conditions: 10 µM unless noted
UACC-62 melanoma = conditions: 10 µM unless noted
LOX IMVI melanoma = conditions: 10 µM unless noted
SK-MEL-28 melanoma = conditions: 10 µM unless noted
SK-MEL-2 melanoma = conditions: 10 µM unless noted
SN12C renal = conditions: 10 µM unless noted
UO-31 renal = conditions: 10 µM unless noted
TK-10 renal = conditions: 10 µM unless noted
ACHN renal = conditions: 10 µM unless noted
CAKI-1 renal = conditions: 10 µM unless noted
A498 renal = conditions: 10 µM
HL-60(TB) leukemia = conditions: 10 µM unless noted
CCRF-CEM leukemia = conditions: 10 µM unless noted
U251 CNS = conditions: 10 µM unless noted
EKVX NSCLC = conditions: 10 µM unless noted

Measured: growth

Nc1ccc(OCCNS(=O)(=O)c2cccc(S(=O)(=O)F)c2)c(Cl)c1
inactive: HCT-15 colon 93.4% | HT29 colon 106% | SNB-75 CNS 50.5% | SNB-19 CNS 96.6% | PC-3 prostate 97.6% | SK-MEL-5 melanoma 97.1% | UACC-62 melanoma 93.2% | LOX IMVI melanoma 94.2% | SK-MEL-28 melanoma 88.8% | SK-MEL-2 melanoma 88.9% | SN12C renal 102% | TK-10 renal 102% | ACHN renal 96.2% | CAKI-1 renal 86.8% | A498 renal 70.8% | HL-60(TB) leukemia 98.1% | CCRF-CEM leukemia 93.5%
active: UO-31 renal -13.3%

O=C1C=C(N2C3C4CCC(C4)C32)C(=O)C=C1c1ccccc1 (centres undefined)
active: CCRF-CEM leukemia 0.362%
inactive: HCT-15 colon 82.7% | HT29 colon 108% | SNB-75 CNS 65.4% | SNB-19 CNS 91.4% | PC-3 prostate 81.7% | SK-MEL-5 melanoma 95.9% | UACC-62 melanoma 80.6% | LOX IMVI melanoma 89.9% | SK-MEL-28 melanoma 91.7% | SK-MEL-2 melanoma 87.8% | SN12C renal 93.8% | UO-31 renal 90.8% | TK-10 renal 142% | ACHN renal 73.4% | CAKI-1 renal 58% | A498 renal 49.3% | HL-60(TB) leukemia 44.8%

CC[C@]12C=CCN3CC[C@]4(C(=C(C(=O)OC)C1)Nc1cc(OC)c(OC(C)=O)cc14)[C@@H]32
inactive: HCT-15 colon 21% | SNB-75 CNS 50.6% | SNB-19 CNS 32.2% | PC-3 prostate 22.5% | SK-MEL-2 melanoma 41.5% | EKVX NSCLC 55.6% | UO-31 renal 28.6% | TK-10 renal 21.4% | ACHN renal 21.4% | CAKI-1 renal 21%
active: HT29 colon 0.643% | U251 CNS 3.52% | SK-MEL-5 melanoma -33.4% | SN12C renal 8.6% | A498 renal -7.74% | HL-60(TB) leukemia -8.44% | CCRF-CEM leukemia 0.65%

Cc1c2cc(Cl)c3ccccc3c2c[n+]2ccccc12
active: SNB-75 CNS -15.7% | SNB-19 CNS -26.3% | U251 CNS 0.443% | SK-MEL-5 melanoma -43.5% | SK-MEL-28 melanoma -27.2% | SK-MEL-2 melanoma -16.6% | SN12C renal -19.4%
inactive: HCT-15 colon 103% | HT29 colon 88.9% | UACC-62 melanoma 29.1% | LOX IMVI melanoma 84.6% | EKVX NSCLC 43.2% | UO-31 renal 62% | TK-10 renal 93.3% | A498 renal 90.2% | HL-60(TB) leukemia 62.3% | CCRF-CEM leukemia 35.5%

CC[C@H](C)[C@@H]1OC(=O)C(C)(C)[C@H](O)[C@H](Cc2ccccc2)OC(=O)[C@H](C(C)C)OC(=O)[C@@H](NC(=O)c2cccc(NC=O)c2O)[C@@H](C)OC1=O
inactive: HCT-15 colon 36.2% | HT29 colon 48.4% | SNB-75 CNS 63.9% | SNB-19 CNS 49.5% | U251 CNS 41.2% | PC-3 prostate 43.9% | LOX IMVI melanoma 38.1% | SK-MEL-2 melanoma 36.2% | EKVX NSCLC 29.9% | UO-31 renal 47.3% | TK-10 renal 49.8% | ACHN renal 46.4% | CAKI-1 renal 38.7% | A498 renal 67.2% | HL-60(TB) leukemia 60% | CCRF-CEM leukemia 36.7%

O=C(CC1(O)C(=O)Nc2ccc(Br)cc21)c1ccc(C(=O)NCC2CCC3(CC2)OOC2(CCCCC2)OO3)cc1 (centres undefined)
inactive: HCT-15 colon 54.2% | HT29 colon 47.2% | SNB-75 CNS 64.6% | SNB-19 CNS 61.4% | U251 CNS 11.8% | PC-3 prostate 38.9% | LOX IMVI melanoma 32.6% | SK-MEL-28 melanoma 73.3% | SK-MEL-2 melanoma 23.3% | SN12C renal 59.1% | TK-10 renal 72.5% | A498 renal 84.7%
active: EKVX NSCLC -36.4% | UO-31 renal -82.4% | ACHN renal -40.8% | CAKI-1 renal 0.714% | HL-60(TB) leukemia -39.2% | CCRF-CEM leukemia -34.4%

COC(=O)C1OC(Oc2ccc(N(CCCl)CCCl)cc2)C(OC(C)=O)C(OC(C)=O)C1OC(C)=O (centres undefined)
inactive: HCT-15 colon 83.3% | HT29 colon 80.7% | SNB-75 CNS 59.2% | SNB-19 CNS 92.6% | PC-3 prostate 78% | SK-MEL-5 melanoma 92.1% | UACC-62 melanoma 79.6% | LOX IMVI melanoma 77.2% | SK-MEL-28 melanoma 83.5% | SK-MEL-2 melanoma 109% | SN12C renal 62.4% | UO-31 renal 73.1% | TK-10 renal 92.5% | ACHN renal 27.4% | A498 renal 104% | HL-60(TB) leukemia 40.1% | CCRF-CEM leukemia 37.2%
active: CAKI-1 renal 3.7%

CNC(=O)Oc1ccc(N(C)C)cc1C(C)C
inactive: HCT-15 colon 102% | HT29 colon 98.2% | SNB-75 CNS 66.5% | SNB-19 CNS 101% | U251 CNS 101% | SK-MEL-5 melanoma 99.4% | UACC-62 melanoma 102% | LOX IMVI melanoma 105% | SK-MEL-28 melanoma 101% | SK-MEL-2 melanoma 103% | EKVX NSCLC 95.5% | SN12C renal 98.2% | UO-31 renal 88.7% | TK-10 renal 95% | ACHN renal 99.4% | CAKI-1 renal 40.9% | A498 renal 101% | HL-60(TB) leukemia 130%

CC[C@]12C=CCN3CC[C@@]4(c5ccc(OC)cc5N(C)[C@H]4[C@@](O)(C(=O)OC)[C@@H]1OC(=O)CCCC[P+](c1ccccc1)(c1ccccc1)c1ccccc1)[C@@H]32
inactive: HCT-15 colon 99.3% | SNB-19 CNS 12.7% | U251 CNS 10.9% | SK-MEL-28 melanoma 12.5% | EKVX NSCLC 56.1% | UO-31 renal 81.9% | TK-10 renal 48.6% | ACHN renal 93.1% | CAKI-1 renal 85.9% | A498 renal 52.2% | CCRF-CEM leukemia 15.6%
active: HT29 colon 2.65% | SNB-75 CNS -12.8% | SK-MEL-5 melanoma -72.9% | UACC-62 melanoma -6.54% | SK-MEL-2 melanoma -41.6% | SN12C renal 4.56% | HL-60(TB) leukemia -63.5%

O=C(CC1(O)C(=O)Nc2ccccc21)c1ccc(C(=O)NCC2CCC3(CC2)OOC2(CCCCC2)OO3)cc1 (centres undefined)
active: UO-31 renal -77.2% | CCRF-CEM leukemia 7.85%
inactive: HCT-15 colon 79.9% | HT29 colon 82.1% | SNB-75 CNS 82.1% | SNB-19 CNS 86.4% | U251 CNS 63.6% | PC-3 prostate 50.8% | UACC-62 melanoma 63.4% | LOX IMVI melanoma 57.3% | SK-MEL-28 melanoma 86.4% | SK-MEL-2 melanoma 70.7% | EKVX NSCLC 58.3% | SN12C renal 74.4% | TK-10 renal 104% | ACHN renal 60.1% | CAKI-1 renal 39.5% | A498 renal 93.7% | HL-60(TB) leukemia 31.7%

CC(C)(NC(=O)O[C@@H]1CN2CCC1CC2)c1csc(-c2ccc(F)cc2)n1
inactive: HCT-15 colon 102% | HT29 colon 104% | SNB-75 CNS 67.2% | SNB-19 CNS 97.9% | PC-3 prostate 99.5% | SK-MEL-5 melanoma 99.2% | UACC-62 melanoma 87.9% | LOX IMVI melanoma 90.5% | SK-MEL-28 melanoma 103% | SK-MEL-2 melanoma 108% | EKVX NSCLC 89.5% | SN12C renal 95.4% | UO-31 renal 81.1% | TK-10 renal 91.9% | ACHN renal 98.4% | CAKI-1 renal 81.5% | A498 renal 90.6% | HL-60(TB) leukemia 90% | CCRF-CEM leukemia 98.3%

Cc1cc(NC(=O)NCc2ccc(N3C(N)=NC(N)=NC3(C)C)cc2)ccc1S(=O)(=O)F
inactive: HCT-15 colon 62.2% | HT29 colon 11.3% | SNB-75 CNS 56% | SNB-19 CNS 34.3% | U251 CNS 32.7% | SK-MEL-5 melanoma 21% | UACC-62 melanoma 11.6% | LOX IMVI melanoma 16.7% | SK-MEL-28 melanoma 57.4% | SK-MEL-2 melanoma 34.4% | EKVX NSCLC 53.5% | SN12C renal 33.6% | UO-31 renal 80.1% | TK-10 renal 45.7% | ACHN renal 89.2% | A498 renal 77.7% | HL-60(TB) leukemia 24.7% | CCRF-CEM leukemia 55.4%
